# Laboratory results from the supplement of paper PMC11482750.
# ± gives the standard deviation of the averaged measurements.
# Compound: CCCCN=C=S [butyl isothiocyanate]
# Test: control-subtracted net OSN firing rate; higher = stronger neuronal activation
# Settings: odorant dilution (vol/vol): 1/100
# Summary of the method: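 Fed female flies 1–5 days old, Scaptomyza species or D. melanogaster wild-type, mutant or at1 empty-neuron lines expressing Or42a homologs, were used for single sensillum recordings from palp or antennal olfactory sensory neurons. Each odorant, at 1:100 vol/vol in mineral oil or dimethyl sulfoxide with 20 μl applied to filter paper, was given as a 1 s pulse into a 16 ml/min filtered air stream. Spike counts over 0.5 s from 0.2 s after onset were background-subtracted, doubled and solvent-corrected, then averaged across replicates.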
target,measurement,value
"Or67dGal4, UAS-Spal Or42a at1",control-subtracted net OSN firing rate,18.2 ± 16 spikes/s
